The panel holds about 83,000 compounds, 20% with a hit somewhere; the sample as a whole holds those more often.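 Each cell line was grown in a 96-well plate and treated with one concentration of compound for 48 hours. Values below 10 were considered active.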 A number with no mark means an inactive call. The source made the active and inactive calls.
Test system: HL-60(TB) leukemia
Assay: NCI-60 one-dose screen, 48 h (100 = growth as untreated, 0 = no growth, -100 = all killed)
Conditions: 10 µM unless noted

SMILES | growth
CC(=O)OCC(=O)C1CCC=CC1OC(C)=O (centres undefined) | 99.3%
O=S(=O)(NCCCNc1nccc(-c2c(-c3ccc(F)c(O)c3)nc3sccn23)n1)c1ccc(Cl)cc1 | 83.1%
CCN(CC)CCCNc1nccc2ccc(Cl)cc12 | 99.4%
CNCc1cccc2c1OCCOCCN(C)C(=O)CN(C)S(=O)(=O)c1ccc(cc1)-c1cnc(N)c(n1)C(=O)N2 | -32.9% (active)
NC(=N\N=C/c1ccc(Cl)cc1Cl)/C(N)=N\N=C/c1ccc(Cl)cc1Cl | 79.7%
O=S(=O)(Nc1cc(Sc2nc3ccccc3s2)c(O)c2ccccc12)c1ccc2ccccc2c1 | 71.6%
CC1=C(C(=O)n2c3ccccc3c3ccccc32)C(c2cccc([N+](=O)[O-])c2)C(C(=O)n2c3ccccc3c3ccccc32)=C(C)N1 | 91%
CS(=O)(=O)c1ccc(-n2nc(-c3ccc(Br)cc3)c3ccccc3c2=O)cc1 | 93.3%
Cn1c(/C=C/[N+](=O)[O-])cc2ccccc21 | 53.4%
CCCCCSc1ccc2nc(NC(=O)OCCC)sc2c1 | 5.41% (active)
CC1(C)CC[C@]23CC[C@]4(C)[C@H](CC[C@@H]5[C@@]6(C)CCCNC(C)(C)[C@@H]6CC[C@]54C)[C@H]2[C@H]1OC3 | -65.5% (active)
CCCC(=O)NNc1[nH]c(-c2ccc(OC)cc2)cc1C(=O)OCC | -27.7% (active)
N#CCCc1ccc(O)cc1 | 95.6%
O=C(Cc1ccc(/C=C/C(=O)c2ncc[nH]2)cc1)Nc1ccc(Br)cc1 | 0.0282% (active)

Source: PubChem BioAssay (NCI)
